PNC inhibitor: blocks assembly of the perinucleolar compartment; PC3M PTB-GFP, PNC prevalence imaging, 16 h; hits give low values; activity change (PNC), negative = inhibition, % at 10 µM; hit rate 3.1% among 140,000;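 active = readout at or below -70, meaning at least 70% loss of cells showing the perinucleolar compartment, a nuclear body marking cancer cells; inconclusive = readout between -30 and a set limit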
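Read-out is percentage of cells bearing a perinucleolar compartment, from automated 20x imaging of fixed, Hoechst-stained PC3M PTB-GFP cells. Cells were seeded 4 h, then exposed 16 h to compound (23 nl of library stock) in duplicate plates.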
Luc counter: counter-screen: inhibitors of Kinase-Glo firefly luciferase | hit rate 0.28% among 200,000 | Kinase-Glo luciferase, ATP luminescence, 8 min | Potency, µM (doses to about 38.3 µM), usual class: inhibitors; active = well fitted inhibition curve with a large enough effect; inconclusive = small, poorly fitted or top-dose-only effect; also: nearly all actives have a fitted effect of over 60% in size
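Inhibition of Kinase-Glo luciferase light generation was assessed at 10 uM ATP in pH 7.2 imidazole buffer, with luminescence measured after eight minutes at ambient temperature.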
Lamin A splicing: LMNA splicing modulation; hit rate 0.01% among 200,000; HeLa LMNA splicing GFP/RFP minigene ratio, 48 h; Potency, µM (top dose mostly 46.1 µM), most hits filed as inhibitors; AID 1487; active = well fitted inhibition curve with a large enough effect in the signal ratio, with a control signal flat, not every such curve was filed as active; inconclusive = small, poorly fitted or top-dose-only effect, or effect the other way, or a change in a side signal; the % refers to the signal ratio
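S3 HeLa stable clones carrying a lamin A-EGFP splicing minigene plus DsRed2 were seeded at 600 cells/well in Opti-MEM with 2% FBS, pin-dosed and incubated 48 h at 37°C. Acumen cytometry (488 nm) gave the GFP/RFP total-intensity ratio.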
IMPase inh: IMPase inhibition in cells; P97697; CHO-M1 cells, IP1 accumulation, HTRF TR-FRET ratio; inhibition (IP1 accumulation), % at 46.1 µM; 120,000 tested, under 10 active; AID 901; active = well fitted curve in the direction sought with a large enough effect in the signal ratio, not every such curve was filed as active; inconclusive = small, poorly fitted or top-dose-only effect, or a change in a side signal; inactive = no such curve, though single readings can be large or run the other way; the % refers to the signal ratio;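 also: cells stimulated with carbachol in lithium chloride buffer; higher means more IMPase inhibition seen as more IP1 and lower FRET ratio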
Target sequence (P97697 whole entry, looked up): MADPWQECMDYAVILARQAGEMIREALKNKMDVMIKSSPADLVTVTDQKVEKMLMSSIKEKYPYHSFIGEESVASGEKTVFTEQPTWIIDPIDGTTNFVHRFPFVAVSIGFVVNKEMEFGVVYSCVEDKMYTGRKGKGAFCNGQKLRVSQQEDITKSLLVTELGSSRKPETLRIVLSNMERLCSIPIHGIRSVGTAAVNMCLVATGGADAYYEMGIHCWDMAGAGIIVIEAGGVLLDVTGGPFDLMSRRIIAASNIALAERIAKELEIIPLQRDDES
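The IP-One HTRF competitive assay in carbachol-stimulated CHO-M1 cells quantifies cellular IP1. Compounds spanned up to 46 uM final, and activity is expressed as AC50 from concentration-response fits of the ratio and donor data.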
HPGD block: inhibitors of human 15-hydroxyprostaglandin dehydrogenase (HPGD); P15428; purified HPGD, NADH fluorescence kinetic, PGE2 substrate; Potency, µM, hits mostly inhibitors; hit rate 4.3% among 150,000; AID 894
Target sequence (P15428 whole entry, looked up): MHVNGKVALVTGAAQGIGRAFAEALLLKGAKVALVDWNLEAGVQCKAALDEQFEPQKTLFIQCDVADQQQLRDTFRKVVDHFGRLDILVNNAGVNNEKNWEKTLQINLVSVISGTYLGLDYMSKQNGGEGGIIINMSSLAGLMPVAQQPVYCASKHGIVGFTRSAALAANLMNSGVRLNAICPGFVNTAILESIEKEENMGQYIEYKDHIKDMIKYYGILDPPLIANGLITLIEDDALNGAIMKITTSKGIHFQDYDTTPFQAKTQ
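NADH formation kinetics: reaction with 30 uM PGE2 and 1 mM NAD+ (final), 20 nM enzyme, Tris-HCl pH 8 with Tween 20, after 15 min compound preincubation at room temperature. Fluorescence change, last versus first of five reads.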
ALDH1A1 block: blocks purified human ALDH1A1 activity | P00352 | hit rate 7.3% among 220,000 | Potency, µM (highest dose often 75.3 µM), most hits filed as inhibitors | Purified ALDH1A1, NADH fluorescence, propionaldehyde substrate
Large screens that a line does not name were inactive; ! = not active in a repeat. Only some compounds are listed: those with a hit (about 10% of all), similar ones and a draw of the others. Unless noted, calls follow the shape of the dose curve; as a rule, active = well fitted inhibition curve with a large enough effect (not every such curve was filed as active); inconclusive = small, poorly fitted or top-dose-only effect, or another doubt; inactive = no such curve, though single readings can be large or run the other way.

Nc1ccc(SC(F)(F)F)cc1	ALDH1A1 block 20µM (no result: PNC inhibitor, IMPase inh, HPGD block)
Cn1c(=O)c2c(nc(N3CCCCCC3)n2CC(O)COc2ccccc2)n(C)c1=O (stereo not given)	ALDH1A1 block 1.6µM
Cc1cccc(CNc2ncnc3ccc(-c4c(C)noc4C)cc23)c1	Lamin A splicing inconclusive, HPGD block 13µM (no result: PNC inhibitor, IMPase inh)
COc1ccc2c(CCNC(=O)c3ccco3)c[nH]c2c1	PNC inhibitor -114.3, HPGD block inconclusive
Cn1cnc(S(=O)(=O)N2CCC(C(=O)Nc3ccc(F)cc3F)CC2)c1	none (no result: PNC inhibitor, Luc counter, IMPase inh, HPGD block, ALDH1A1 block)
O=C(CCc1nc(-c2cccs2)no1)Nc1cccc([N+](=O)[O-])c1	none (no result: PNC inhibitor, Luc counter, IMPase inh, HPGD block, ALDH1A1 block)
CCN(CC)S(=O)(=O)c1ccc(C(=O)N2CCCCC2)cc1	HPGD block 4µM
CCCNC(=O)C1CNc2ccccc2O1 (stereo not given)	HPGD block 25.1µM
N#C/C(=C(/O)COc1ccc(Br)cc1)c1nnc2n1CCCCC2	none (no result: PNC inhibitor, IMPase inh, HPGD block)
C=CCc1cc(C(=O)N2CCCCC2)ccc1O	PNC inhibitor -81, Lamin A splicing inconclusive, HPGD block 4µM, ALDH1A1 block inconclusive
CCOc1cc(C(=O)N2CCN(C/C=C/c3ccccc3)CC2)cc(OCC)c1OCC	none
Brc1cc2c(cc1COc1ccc(-c3nn[nH]n3)cc1)OCO2	HPGD block 25.1µM, ALDH1A1 block inconclusive
Cc1ccc(S(=O)(=O)N/N=C\c2cccnc2)cc1	PNC inhibitor -88, Lamin A splicing inconclusive, ALDH1A1 block inconclusive
COc1cccc2cc(C(=O)N3CCC(C)CC3)c(=O)oc12	HPGD block 13µM, ALDH1A1 block inconclusive
O=C(Nc1nccs1)c1ccc(Cl)cc1[N+](=O)[O-]	none
Cc1ccc(C(=O)/C=C/Nc2ccccc2C(N)=O)o1	Luc counter inconclusive, Lamin A splicing inconclusive, HPGD block inconclusive, ALDH1A1 block inconclusive
O=C(CCSCc1ccccc1Cl)NCCc1ccccc1	none (no result: PNC inhibitor, Luc counter, IMPase inh, HPGD block, ALDH1A1 block)
CCOc1nc(-c2ccccc2)ccc1-c1noc(-c2ccco2)n1	PNC inhibitor -100.0, HPGD block inconclusive
CSCCOC(=O)COc1ccc(/C=N/NC(=O)c2nn(C)cc2Cl)cc1	HPGD block 3.98µM (no result: IMPase inh)
COc1cccc(/C=C2\SC(=S)NC2=O)c1OS(=O)(=O)c1ccc(NC(C)=O)cc1	HPGD block 25µM, ALDH1A1 block inconclusive (no result: IMPase inh)
COc1ccc(/C=C2\SC(=S)NC2=O)cc1OS(=O)(=O)c1ccc(NC(C)=O)cc1	ALDH1A1 block 0.71µM (no result: PNC inhibitor, Lamin A splicing, IMPase inh, HPGD block)
CCN(CC)C(=O)c1sc(NC(=O)c2ccc(Br)o2)c(C(=O)OC)c1C	HPGD block 16µM, ALDH1A1 block inconclusive
CCN(CC)S(=O)(=O)c1ccc(NC(=O)C2CCCN(C(=O)c3ccc(Cl)cc3)C2)cc1 (stereo not given)	Lamin A splicing inconclusive, ALDH1A1 block inconclusive (no result: IMPase inh)
CCOc1ccc(-c2cc(C(=O)N/N=C/c3ccc(O)c(OC)c3)[nH]n2)cc1	ALDH1A1 block inconclusive (no result: PNC inhibitor, Lamin A splicing, IMPase inh)
Cc1ccc(C)c(S(=O)(=O)c2cn(Cc3ccccc3)c3cc(N4CCCC4)c(F)cc3c2=O)c1	none (no result: PNC inhibitor, Luc counter, IMPase inh, HPGD block, ALDH1A1 block)
COc1ccccc1NS(=O)(=O)c1cccc(C(=O)NN)c1	ALDH1A1 block 3.98µM
CN(C)CCCCSC(=N)N	Lamin A splicing inconclusive, ALDH1A1 block 25.1µM! (no result: PNC inhibitor)
CCOC(=O)c1cc(-c2ccccc2)n(CC(=O)N(C)c2ccc(OC)cc2)c1C	none (no result: PNC inhibitor, Luc counter, IMPase inh, HPGD block, ALDH1A1 block)
O=C(Nc1ccc(S(=O)(=O)N2CCc3ccccc3C2)cc1)C1CCCO1 (stereo not given)	Lamin A splicing inconclusive
NC(=O)c1ccc(NC(=O)CN2CCN(c3ccc(Cl)cc3)CC2)cc1	ALDH1A1 block 22µM (no result: PNC inhibitor, Lamin A splicing, IMPase inh, HPGD block)
CCc1cccc(NC(=O)CSC2=NS(=O)(=O)c3ccccc32)c1	HPGD block 22.4µM, ALDH1A1 block inconclusive
Cc1ccc(C(=O)NCc2ccco2)cc1Br	ALDH1A1 block inconclusive
COc1ccc(CCNS(=O)(=O)c2ccc(S(=O)(=O)N3CCCC3)cc2)cc1OC	Lamin A splicing inconclusive, ALDH1A1 block inconclusive
